Screens deposited in PubChem BioAssay by several laboratories.
This is a sample that favours compounds with a hit; in the whole collection about 1.4% have one here.
BJeLR lethal: BJeLR cell viability loss; inhibition, % (no concentration beside the values); BJeLR (HRASV12) viability, CellTiter-Glo ATP luminescence, 48 h; 300,000 compounds, 0.17% hits; in the data active = inhibition above about 50%
DUSP3 inh: inhibitors of human VHR1 phosphatase (DUSP3); inhibition, % at 13.3 µM; 290,000 compounds, 0.52% hits; P51452; recombinant VHR phosphatase, pNPP absorbance; AID 1654; in the data active = inhibition above about 50%
Target sequence (P51452 whole entry, looked up): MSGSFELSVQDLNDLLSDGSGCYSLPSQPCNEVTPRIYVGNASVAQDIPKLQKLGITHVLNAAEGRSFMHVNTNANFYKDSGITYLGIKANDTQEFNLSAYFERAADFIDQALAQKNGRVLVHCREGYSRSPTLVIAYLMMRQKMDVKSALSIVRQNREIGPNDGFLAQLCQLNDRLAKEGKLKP
MazF activator: increases E. coli MazEF RNase cleavage of RNA | P0AE70 | FAM/BHQ RNA-DNA oligo cleavage fluorescence, 5 h | 350,000 compounds, 0.32% hits | AID 504720 | activation, % at 20 µM; in the data active = activation above about 50%
Target sequence (P0AE70 whole entry, looked up): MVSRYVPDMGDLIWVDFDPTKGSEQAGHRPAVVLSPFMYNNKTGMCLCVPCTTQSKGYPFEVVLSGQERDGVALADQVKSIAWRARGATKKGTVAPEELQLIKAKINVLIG
CCHF vOTU inh-1: CCHFV vOTU protease inhibition; Pep-AMC fluorescence; 370,000 compounds, 0.55% hits; inhibition, % at 11.5 µM; AID 651958; note: 0% = vehicle wells with enzyme and 100% = no enzyme wells
SARS 3CLpro inh: SARS-CoV 3CLpro protease inhibition. P0C6X7. recombinant SARS-CoV 3CLpro, quenched FRET peptide cleavage. inhibition, % at 6 µM. 290,000 compounds, 0.14% hits; in the data active = inhibition above about 12%
CCHF vOTU inh-2: CCHFV vOTU protease inhibition, confirmation; inhibition, % at 11.5 µM; shares compounds with CCHF vOTU inh-1; 1,900 compounds, 17% hits; Recombinant CCHFV vOTU, Pep-AMC fluorescence
* hit, by the source's call; nt = not tested or not shown. Cut-off read from the data, not from the text of the source, unless noted: active = inhibition above about 30%; inactive = the rest.

SMILES	BJeLR lethal	DUSP3 inh	MazF activator	CCHF vOTU inh-1	SARS 3CLpro inh	CCHF vOTU inh-2
O=C1CCn2c1c(O)c1ccccc1c2=O	nt	nt	-25.4	95.0*	nt	34.3*
CCOC(=O)CNC(=O)CSc1nc2ccccc2c(=O)n1-c1ccc(Cl)cc1	nt	nt	nt	-8.0	nt	nt
COCCNC(=S)N1C[C@H]2CON(C)[C@H]2C[C@H]1c1ccccc1Br	nt	nt	nt	32.6*	nt	-20.8
Cc1nnc(N/N=C/c2cc(C)n(-c3ccc(F)cc3)c2C)n1N	3.3	4.3	1.0	99.1*	-4.6	-8.9
CNCc1ccccc1Sc1cc(O)ccc1O	nt	-7.8	-3.2	29.7*	0.5	3.6
COc1ccc(O)c(/C=N/NS(=O)(=O)c2ccc(C)cc2)c1	0.0	12.2	8.9	6.4	0.1	nt
CC(C)C[C@@H](COCc1ccc(Cl)cc1)N1CCN(C(=O)c2ccc(C(F)(F)F)cc2)CCC1=O	nt	nt	nt	19.5	nt	nt
COc1ccc(NC(=O)Nc2ccc(O)c3ccccc23)cc1	0.2	nt	9.4	82.1*	nt	-17.1
CC1COCC(C)N1S(=O)(=O)c1ccc2c(c1)CCN2C(=O)C1CCC1 (stereo not drawn)	nt	nt	nt	-7.1	nt	nt
O=S1(=O)C=C(N2CCCCC2)c2ccccc21	-1.8	-2.6	-2.8	-0.4	-9.0	nt
O=C(Cc1ccc(NC(=O)C2CCCN(C(=O)c3ccccc3)C2)cc1)Nc1cccc(C(=O)N2CCCCC2)c1 (stereo not drawn)	nt	nt	nt	32.3*	nt	-20.8
CCc1noc(C)c1C(=O)Nc1ccc(Cl)c(S(=O)(=O)N2CCCCC2)c1	10.9	nt	-1.9	32.0*	nt	-9.4
COc1ccc(F)cc1-c1cc(C(=O)Nc2ccc(NC(C)=O)cc2)[nH]n1	nt	nt	nt	15.2	nt	nt
O=C1C(Cl)=C(NCCCO)C(=O)c2ccccc21	0.6	-3.8	5.7	45.2*	3.3	48.1*
O=C1c2ccccc2C(=O)c2cc(N3CCCCC3)ccc21	nt	nt	6.3	-9.1	nt	nt
Clc1ccc(/C=N/NC2=Nc3cccc4cccc2c34)cc1	-1.0	-13.2	16.3	9.6	1.4	nt
COc1ccccc1NC(=O)CCC(=O)O	6.6	2.0	2.5	5.1	-1.4	nt
COc1ccc(OC)c(/C=C2\SC(=S)N(NS(=O)(=O)c3ccc(C)cc3)C2=O)c1	-3.9	nt	-5.1	33.0*	1.7	8.1
Cc1cc(C(=O)O[C@H]2CCC[C@]3(C(=O)N(Cc4ccccc4)c4ccccc43)[C@H]2NC(=O)CCc2ccccc2)no1	nt	nt	nt	3.6	nt	nt
CCOC(=O)N1CCN(C(=O)C[C@@H]2C(=O)N(Cc3ccc(OC)cc3)C3=CCN(C(=O)OC(C)(C)C)C[C@]32C(=O)OCC)CC1	nt	nt	nt	6.1	nt	nt
CCOC(=O)[C@]12CCCC=C1N(CCCOC)C(=O)[C@@H]2CC(=O)N1CCC(c2ccccc2)CC1	nt	nt	nt	2.1	nt	nt
CC(C)CC(NC(=O)C(Cc1ccc(OCc2ccccc2)cc1)NC(=O)OC(C)(C)C)C(N)=O (stereo not drawn)	5.4	-19.8	-9.3	31.6*	0.3	-11.5
CN(C)C(=O)c1c2c(nc3ccccc13)CCCC2	-21.4	33.3	12.5	-8.0	3.6	nt
Cc1cc(C)n(-c2nc3ccccc3[nH]c2=O)n1	-0.1	-0.3	-0.6	-2.2	3.1	nt
CN(C(=O)c1ccc(NC(=O)Cc2cccc(NC(=O)C3CCN(C(=O)C4CCCCC4)CC3)c2)cc1)C1CC1	nt	nt	9.5	34.5*	nt	-21.3
SMILES	BJeLR lethal	DUSP3 inh	MazF activator	CCHF vOTU inh-1	SARS 3CLpro inh	CCHF vOTU inh-2
Nc1scc2c(C(=O)N/N=C/c3ccc(Cl)cc3)nn(-c3ccccc3)c(=O)c12	-6.2	6.2	-1.6	35.6*	-1.1	63.8*
CCOC(=O)Cn1cc(CN2CCS(=O)(=O)N(Cc3ccc(F)cc3)C(C(=O)OC)C2)nn1 (stereo not drawn)	nt	nt	nt	0.8	nt	nt
CNc1ccc(Br)cc(C(=O)/C=C/c2ccc(OC)cc2)c1=O	-18.6	-11.3	-13.1	36.4*	0.0	-4.7
COC(=O)[C@]12C[C@H](CC(=O)NCCCN3CCCC3=O)C(=O)N(Cc3cccc4ccccc34)C1=C[C@H](C(C)C)O[C@@H]2C1CC1	nt	nt	nt	-1.0	nt	nt
CN(C)c1cccc2c1c(NS(=O)(=O)c1cn(C)cn1)nn2C	3.3	24.0	-4.0	52.0*	3.7	50.3*
Oc1cc(NCCN2CCOCC2)cc2cccnc12	nt	nt	17.6	99.2*	nt	45.8*
CCn1c2ccccc2c2cc(NC(=O)c3cc4c(C)nn(-c5ccccc5)c4s3)ccc21	nt	nt	nt	6.8	nt	nt
CN1CCN(C2=C(Cl)C(=O)c3ccccc3C2=O)CC1	nt	nt	-40.2	105.7*	nt	98.7*
O=C1C(Cl)=C(Nc2ccc3cn[nH]c3c2)C(=O)c2ccccc21	87.2*	15.2	15.8	86.6*	6.1	79.7*
O=C1C=C(N2CCOCC2)c2ccccc2C1=O	-2.3	17.9	7.3	102.7*	4.0	93.8*
Cc1ccccc1CS(=O)(=O)Cc1ccc(C(=O)Nc2cccc(C)c2C)o1	nt	nt	nt	6.9	nt	nt
COC(=O)[C@]12C[C@H](CC(=O)NCC34CC5CC(CC(C5)C3)C4)C(=O)N(Cc3cccc4ccccc34)C1=C[C@H](COCc1ccccc1)O[C@@H]2C	nt	nt	nt	10.2	nt	nt
O=C(NC1CCc2ccccc21)c1cc(COc2ccc(F)cc2F)on1 (stereo not drawn)	-12.5	22.0	3.6	35.1*	7.6	-16.0
O=C(CCCCCN1C(=O)C2C3C=CC(C3)C2C1=O)Nc1cc(F)cc(F)c1 (stereo not drawn)	nt	nt	nt	3.1	nt	nt
